HTR2A ag: mouse Htr2a agonists via beta-arrestin recruitment, primary screen, cell-based, luminescence. 5-hydroxytryptamine receptor 2A (Mus musculus), P35363. CHO-K1 mHTR2A beta-arrestin complementation; percent of 30 µM serotonin response. activation, % at 7.6 µM. hit rate 0.66% among 360,000;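 active = activation above a run cutoff, the mean activation of all tested compounds plus 3 SD, cut at about 14% in these data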;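 note: 0% = plate median of compound wells and 100% = 30 µM serotonin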
Fh CTSL1 inh: Fasciola hepatica cathepsin L1 inhibitors, primary screen, counter-screen for PFM18AAP inhibitor project, biochemical, QFRET, fluorogenic peptide substrate | recombinant F. hepatica cathepsin L1, Z-Leu-Arg-MCA fluorescence | inhibition, % at 5.96 µM | hit rate 0.49% among 300,000;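 active = inhibition above the mean of all tested compounds plus 3 SD, set per screening campaign, cut at about 17% in these data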;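 note: 0% = plate median of test compound wells and 100% = 1 µM Z-Phe-Ala-diazomethylketone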
LANA-H2A inh: blockers of LANA interaction with H2A/H2B – biochemical, FP readout, HTS, primary screen; hit rate 0.6% among 320,000; AID 2629, 2010; cell-free LANA-H2A/H2B peptide, fluorescence polarization; Protein LANA1 (Human herpesvirus 8 type P (isolate GK18)), Q9QR71; inhibition, % (no concentration beside the values); in the data active = inhibition mostly above about 10%, no sharp cut-off; inactive = mostly below about 6.7%
Target sequence (Q9QR71 whole entry, looked up): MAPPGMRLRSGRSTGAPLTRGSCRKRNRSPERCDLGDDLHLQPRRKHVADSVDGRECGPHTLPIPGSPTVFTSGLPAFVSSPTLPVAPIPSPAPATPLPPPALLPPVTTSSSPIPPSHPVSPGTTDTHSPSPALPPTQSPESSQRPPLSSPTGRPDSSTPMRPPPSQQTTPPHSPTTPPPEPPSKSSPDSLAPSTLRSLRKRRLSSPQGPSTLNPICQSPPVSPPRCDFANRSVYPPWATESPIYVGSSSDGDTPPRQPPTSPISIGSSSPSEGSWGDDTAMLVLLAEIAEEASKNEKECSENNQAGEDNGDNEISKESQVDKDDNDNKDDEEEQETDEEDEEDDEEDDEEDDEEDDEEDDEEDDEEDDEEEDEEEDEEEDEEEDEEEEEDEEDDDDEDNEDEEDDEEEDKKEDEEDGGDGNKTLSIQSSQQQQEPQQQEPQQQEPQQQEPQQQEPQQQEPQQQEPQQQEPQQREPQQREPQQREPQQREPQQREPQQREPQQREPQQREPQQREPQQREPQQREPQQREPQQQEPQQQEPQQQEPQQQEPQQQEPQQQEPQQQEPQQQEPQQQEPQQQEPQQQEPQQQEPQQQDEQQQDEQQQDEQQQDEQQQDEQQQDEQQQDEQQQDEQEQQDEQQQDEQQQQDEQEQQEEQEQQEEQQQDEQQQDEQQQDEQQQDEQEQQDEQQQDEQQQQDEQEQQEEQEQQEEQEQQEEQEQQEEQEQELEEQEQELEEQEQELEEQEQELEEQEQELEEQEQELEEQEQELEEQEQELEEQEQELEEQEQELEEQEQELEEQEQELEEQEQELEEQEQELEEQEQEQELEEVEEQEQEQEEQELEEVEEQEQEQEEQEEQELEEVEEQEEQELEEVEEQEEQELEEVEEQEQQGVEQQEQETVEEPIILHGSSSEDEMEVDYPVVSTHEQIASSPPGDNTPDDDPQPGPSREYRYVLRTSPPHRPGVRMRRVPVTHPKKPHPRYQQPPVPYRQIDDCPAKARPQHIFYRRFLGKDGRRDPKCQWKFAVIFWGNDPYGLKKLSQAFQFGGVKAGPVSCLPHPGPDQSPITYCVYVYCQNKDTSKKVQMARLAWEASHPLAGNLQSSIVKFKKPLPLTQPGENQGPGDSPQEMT
HDAC3 inhib: HDAC3 deacetylase inhibitors, primary screen, biochemical, fluorescence, cell-free homogeneous. hit rate 0.15% among 320,000. recombinant HDAC3, fluorogenic peptide/trypsin coupled. inhibition, % at 8.3 µM. Histone deacetylase 3 (Homo sapiens), O15379; in the data active = inhibition above about 26%, passing the limit was not always enough
* = called active by the depositor. Only some compounds are listed: those with a hit (about 1.7% of all), similar ones and a draw of the others.

Screening CCN(CC)C(=O)CSc1nnc([C@@H](N)Cc2ccccc2)o1 returned HTR2A ag 4, Fh CTSL1 inh 44*, LANA-H2A inh -5 and HDAC3 inhib -12.
Cc1cc(=O)n2nc(N3CCCC(C(=O)NCc4ccccc4)C3)sc2n1 (configuration not stated) was read as HTR2A ag 2, Fh CTSL1 inh -1, LANA-H2A inh -2 and HDAC3 inhib -3.
Screening COc1ccc(C2=NN(c3ccccc3)C(c3cn(CCC(=O)O)nc3-c3ccccc3)C2)cc1 (configuration not stated) returned HTR2A ag 0, Fh CTSL1 inh 3, LANA-H2A inh 9 and HDAC3 inhib -39.
Screening Cn1ccnc1Sc1ccc(C(N)=O)cc1[N+](=O)[O-] returned HTR2A ag -2, Fh CTSL1 inh 0, LANA-H2A inh 86* and HDAC3 inhib 10.
`CN(C)S(=O)(=O)c1cccc(NC(=O)Cc2ccc(Cl)cc2)c1` gave HTR2A ag -2, Fh CTSL1 inh -2, LANA-H2A inh -1 and HDAC3 inhib -7.
`CC(=O)N(C1=C(N2CCOCC2)C(=O)c2ccccc2C1=O)c1ccc(C(=O)O)cc1` gave HTR2A ag -1, Fh CTSL1 inh 14, LANA-H2A inh 2 and HDAC3 inhib 7.
O=C(COC(=O)CNC(=O)C1CCCCC1)Nc1ccc2ccccc2c1 was read as HTR2A ag 3, Fh CTSL1 inh 27*, LANA-H2A inh 1 and HDAC3 inhib 2.
O=C(Nc1cccc(S(=O)(=O)N2CCOCC2)c1)C(c1ccccc1)N1CCCCC1 (configuration not stated) was read as HTR2A ag -2, Fh CTSL1 inh 1, LANA-H2A inh 2 and HDAC3 inhib 8.
`CCN(CC)S(=O)(=O)c1ccc(C)c(NC(=O)COC(=O)[C@@H]2CCCN2C(=O)c2cccs2)c1` gave HTR2A ag 14, Fh CTSL1 inh -16, LANA-H2A inh 15* and HDAC3 inhib 6.
For Cc1ccc(C)c(S(=O)(=O)N2CCN(C(=O)C3CCN(C(=O)c4ccc(F)cc4)CC3)CC2)c1 the results were HTR2A ag 3, Fh CTSL1 inh -1, LANA-H2A inh -2 and HDAC3 inhib -2.
Cn1c(Cn2nnc3ccccc32)nnc1SCC(=O)N1c2ccccc2CCc2ccccc21 was read as HTR2A ag -2, Fh CTSL1 inh 0, LANA-H2A inh 1 and HDAC3 inhib 4.
For CCNC(=O)C1(C)CCN(C(=O)c2ccccc2OC)C1 (configuration not stated) the results were HTR2A ag 2.
COc1ccc(C2C(C(=O)c3cccs3)=C(O)C(=O)N2c2nncs2)cc1 (configuration not stated) was read as HTR2A ag 3, Fh CTSL1 inh 1, LANA-H2A inh 30* and HDAC3 inhib 14.
For COc1ccc(OCCCC(=O)OCC(=O)NNC(=O)c2ccc([N+](=O)[O-])cc2)cc1 the results were HTR2A ag 4 and Fh CTSL1 inh -8.
For COc1ccc(C)cc1NC(=O)C(OC(=O)CNC(=O)c1ccc(Br)cc1)c1ccccc1 (configuration not stated) the results were HTR2A ag -3, Fh CTSL1 inh 18*, LANA-H2A inh 10 and HDAC3 inhib 15.
`CC(C)C(NC(=O)CN(c1ccc2c(c1)OCCO2)S(=O)(=O)c1ccccc1)C(C)C` gave HTR2A ag -1, Fh CTSL1 inh -5, LANA-H2A inh 5 and HDAC3 inhib 1.
For CCOC(=O)[C@]12CCC=C1N(Cc1ccc3c(c1)OCO3)C(=O)[C@H](CC(=O)NCC1CCCCC1)C2 the results were HTR2A ag 2.
For C[C@](N)(Cc1ccc(O)c(O)c1)C(=O)O the results were HTR2A ag 3.
O=C1Cn2c(nc3ccccc32)N1c1cccc(C(F)(F)F)c1 was read as HTR2A ag -2, Fh CTSL1 inh 2, LANA-H2A inh 15* and HDAC3 inhib -2.
`CC(C)CC(=O)NC(=S)Nc1ccccc1N1CCCC1` gave HTR2A ag 1, Fh CTSL1 inh 20*, LANA-H2A inh 0 and HDAC3 inhib -3.
Screening NS(=O)(=O)c1ccc(NC(=O)COC(=O)COc2ccc3ccccc3c2)cc1 returned HTR2A ag 17*, Fh CTSL1 inh -15, LANA-H2A inh -3 and HDAC3 inhib 2.
CCCCNC(=O)C1Cc2cc(S(=O)(=O)N3CCCCC3)ccc2N1C(C)=O (configuration not stated) was read as HTR2A ag -5, Fh CTSL1 inh -1, LANA-H2A inh -3 and HDAC3 inhib -2.
Cc1ccc([N+](=O)[O-])cc1S(=O)(=O)NCCc1cn2ccccc2n1 was read as HTR2A ag 5, Fh CTSL1 inh -2, LANA-H2A inh 2 and HDAC3 inhib 0.
Screening COc1cccc(NC(=O)CCc2nc(-c3ccccc3F)no2)c1 returned HTR2A ag 2, Fh CTSL1 inh -1, LANA-H2A inh 0 and HDAC3 inhib 2.
Cc1ccc2c(c1)C(c1ccccc1)N(C(=O)CC(C)C)CC(=O)N2 (configuration not stated) was read as HTR2A ag -7, Fh CTSL1 inh -3, LANA-H2A inh 8 and HDAC3 inhib 1.
Screening COc1cccc(-c2ccc3c(c2)O[C@@H](CN(C)Cc2cncnc2)[C@@H](C)CN([C@H](C)CO)S3(=O)=O)c1 returned HTR2A ag 3.
O=S(=O)(c1ccc2[nH]c3c(c2c1)CCCC3)N1CCCCC1 was read as HTR2A ag -2, Fh CTSL1 inh 1, LANA-H2A inh 18* and HDAC3 inhib 0.
Cc1ccc(C)c(NC(=O)CSc2cccc3cccnc23)c1 was read as HTR2A ag 11, Fh CTSL1 inh -2, LANA-H2A inh 17* and HDAC3 inhib -6.
CCn1c(O)c(/C=C2\C=NN=C2c2ccccc2)sc1=S was read as HTR2A ag -1, Fh CTSL1 inh -2, LANA-H2A inh 15* and HDAC3 inhib -1.
For CCOc1ccc(NC(=O)CN(C)C(=O)c2ccc3c(c2)S(=O)(=O)N=C2CCCCCN23)cc1OCC the results were HTR2A ag 5.
Screening COc1cccc(OC)c1OCC(O)CN1CCN(c2ccccc2)CC1 (configuration not stated) returned HTR2A ag 0, Fh CTSL1 inh -3, LANA-H2A inh 4 and HDAC3 inhib 12.
For CC1CCCC(C)N1C(=O)COC(=O)CNC(=O)c1sc2ccccc2c1Cl (configuration not stated) the results were HTR2A ag 6 and Fh CTSL1 inh -4.
`CC(C)(C)c1ccc(Cn2c(=N)n(CC(O)c3ccco3)c3ccccc32)cc1` (configuration not stated) gave HTR2A ag -5, Fh CTSL1 inh -1, LANA-H2A inh 18* and HDAC3 inhib 13.
`O=C(O)[C@H](Cc1ccccc1)NC(=O)N1CCC(Cc2ccccc2)CC1` gave HTR2A ag -5, Fh CTSL1 inh -2, LANA-H2A inh 18* and HDAC3 inhib 1.
C=CCC[C@H](Cc1ccc(F)cc1)C(=O)OC[C@H](Cc1c[nH]c2ccccc12)NC(=O)[C@@H](CC=C)CC(=O)N[C@H](CO)Cc1ccccc1 was read as HTR2A ag 5, LANA-H2A inh 2 and HDAC3 inhib 21.
Screening O=C(NNC(=O)C1CCCN(c2ncccn2)C1)c1ccncc1 (configuration not stated) returned HTR2A ag -2, Fh CTSL1 inh -1, LANA-H2A inh 12* and HDAC3 inhib -2.

Assay outcomes (PubChem)
